# Measured values published in PubChem BioAssay (NCATS).
# A number with no mark means an inactive call. Results filed as inconclusive are left out. A call without a number means that no potency is given here. Activity calls are given as the source filed them. Calls follow the shape of the dose curve; as a rule, active = well fitted curve in the direction sought with a large enough effect; inconclusive = small, poorly fitted or top-dose-only effect, or another doubt; inactive = no such curve, though single readings can be large; an effect the other way counts as inactive or inconclusive.
# Assays:
# [1] = qHTS to identify inhibitors of the type 1 interferon - major histocompatibility complex class I in skeletal muscle: primary screen against the NCATS Pharmaceutical Collection (AID 1347407);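 also: luminescence of HiBiT knocked into endogenous HLA-B as interferon-induced MHC class I level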; also: potency is read from the fitted curve at half-maximal effect
# Outline: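 Compounds […] were added to CRISPR-engineered HLA-B-HiBiT C25cl48 human myoblasts with 4.0 ng/ml IFN-beta. After 24 hrs at 37 C, cells were lysed and HiBiT luminescence measured.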
# [2] = molecular target: Protein phosphatase 1D (Homo sapiens) (UniProt O15297); assay: RapidFire Mass Spectrometry qHTS Assay for Modulators of WT P53-Induced Phosphatase 1 (WIP1) (AID 1347424);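 also: amount of dephosphorylated VEPPL-S-QETFS peptide product formed by WIP1; series mostly up to about 63 µM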
# Protein phosphatase 1D (Homo sapiens), sequence (O15297 whole entry, looked up): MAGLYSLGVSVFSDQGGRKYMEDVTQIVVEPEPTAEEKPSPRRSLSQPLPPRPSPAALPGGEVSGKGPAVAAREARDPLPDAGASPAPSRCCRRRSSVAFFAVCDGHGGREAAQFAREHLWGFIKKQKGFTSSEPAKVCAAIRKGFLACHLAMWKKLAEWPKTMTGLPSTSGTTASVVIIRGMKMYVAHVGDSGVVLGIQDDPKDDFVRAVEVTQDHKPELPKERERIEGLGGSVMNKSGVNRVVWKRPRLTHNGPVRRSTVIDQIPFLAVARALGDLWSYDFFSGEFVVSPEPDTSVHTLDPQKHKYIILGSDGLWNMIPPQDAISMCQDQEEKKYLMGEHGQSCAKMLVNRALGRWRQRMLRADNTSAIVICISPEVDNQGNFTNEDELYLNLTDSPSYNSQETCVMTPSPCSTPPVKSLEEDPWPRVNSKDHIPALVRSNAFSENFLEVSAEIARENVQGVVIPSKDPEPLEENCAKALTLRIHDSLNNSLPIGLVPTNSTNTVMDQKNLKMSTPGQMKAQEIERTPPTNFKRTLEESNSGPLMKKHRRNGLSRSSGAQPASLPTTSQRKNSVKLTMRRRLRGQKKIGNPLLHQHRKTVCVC
# Outline: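 10 nM WIP1 preincubated with compounds 1 hr at room temperature in pH 7.5 Tris buffer with 30 mM MgCl2, 1 mM TCEP; 2 uM VEPPL-pS-QETFS phosphopeptide for 5 min, formic acid quench; dephosphorylated product quantified by RapidFire MS against labelled standard.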
# [3] = molecular target: Protein phosphatase 1D (Homo sapiens) (UniProt O15297); assay: Rhodamine-PBP qHTS Assay for Modulators of WT P53-Induced Phosphatase 1 (WIP1) (AID 1347425)
# Outline: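 Read-out: Rhodamine-PBP fluorescence (ex 525/em 598 nm) for released Pi, read each minute for 11 min after adding 10 uM VEPPL-pS-QETFS; signal taken as f1 minus pre-substrate f0. Enzyme 5 nM WIP1 with 1 hr room-temperature compound preincubation.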
# [4] = qHTS to identify inhibitors of the type 1 interferon - major histocompatibility complex class I in skeletal muscle: primary screen against the NCATS LOPAC collection (AID 1347405);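 also: lytic HiBiT luminescence reporting HLA-B protein level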; also: potency is read from the fitted curve at half-maximal effect
# Outline: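 CRISPR-engineered immortalized human myoblasts (C25cl48) with HiBiT fused to endogenous HLA-B*08:01, stimulated with 4 ng/ml IFN-beta. LOPAC compounds tested as a 7-point 1:4.3 titration (top 46 uM final), 24 h at 37 C; lytic HiBiT luminescence read.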
# [5] = qHTS for inhibitors of adenylyl cyclases using a fission yeast platform: a pilot screen against the NCATS LOPAC library (AID 1347410)
# Outline: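 GFP from fbp1-GFP reporter, read by Acumen laser cytometry, indicates AC inhibition in fission yeast expressing AC9, GNAS and PDE4D2. Cells grown 18 h in the dark at 30C with compounds, final up to 57 uM.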
# [6] = qHTS to identify inhibitors of the type 1 interferon - major histocompatibility complex class I in skeletal muscle: primary screen against the NCATS Mechanism Interrogation Plate v5.0 (MIPE) Libary (AID 1347411); also: nearly all actives have a fitted effect of over 65% in size; also: potency is read from the fitted curve at half-maximal effect
# Outline: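 Immortalized human myoblasts (C25cl48) with HiBit knocked into endogenous HLA-B*08:01 were stimulated with 4 ng/ml IFN-beta and given compounds in 11-point 1:3 titration from 46 uM. After 24 h at 37 C, lytic HiBiT luminescence was read.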
# [7] = Vero-766 cells viability qHTS against the NCATS CANVASS Library: Counterscreen for Zika virus inhibition assay (AID 1347394); also: series mostly up to about 46 µM; nearly all actives have a fitted effect of over 60% in size
# Outline: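 CellTiter Glo luminescence measured cytotoxicity after 72 h at 37C in uninfected Vero 766 cells, plated at 1000 cells/well. Compounds were applied in an 11-point series. Wells without cells defined 100% inhibition.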
# [8] = qHTS for inhibitors of Wild type Zika virus screened against the NCATS CANVASS Library (AID 1347396);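 also: ATP luminescence of surviving cells so rescue from viral cell killing; series mostly up to about 46 µM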
# Outline: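 Vero 766 cells, 1000/well, o/n attach; cpds pin-transferred (11-pt qHTS); WT Zika added; 72 h, 37C, 5% CO2; CellTiter Glo lumi. Uninfected + vehicle = 100% inhibition.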
# [9] = Viability qHTS for inhibitors of the SERCaMP assay screened against the NCATS CANVASS Library (AID 1347400); also: series mostly up to about 92 µM; nearly all actives have a fitted effect of over 70% in size
# Outline: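 SH-SY5Y-GLuc SERCaMP MJH297-derived cells, 1000/well, plated 4 h, then exposed to compounds in an 11-point qHTS series for 48 h at 37C. Viability read as CellTiter-Glo luminescence.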
# [10] = Redox Reaction Profiling qHTS: Assay Interference Panel against the NCATS CANVASS Library (AID 1347401); also: potency is read from the fitted curve at half-maximal effect
# Outline: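 Compounds in 11-point series incubated with 5 uM resazurin and 200 uM DTT in 50 mM HEPES pH 7.3, 50 mM NaCl. Resorufin fluorescence (Ex 525/Em 598) read before and after 15 min in the dark.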
smiles,measurement,setting,value
N#C[C@H]1C[C@H]2C[C@@H]2N1C(=O)[C@@H](N)C12CC3CC(CC(O)(C3)C1)C2,Potency,[1],inactive
same,outcome,[2],inactive
same,outcome,[3],inactive
CCN1CCC[C@H]1CNC(=O)c1cc(S(N)(=O)=O)ccc1OC,Potency,[4],inactive
same,Potency,[1],inactive
same,outcome,[5],inactive
same,outcome,[2],inactive
same,outcome,[3],inactive
COc1ccc2cccc(CCNC(C)=O)c2c1,Potency,[1],inactive
same,Potency,[6],inactive
same,outcome,[2],inactive
same,outcome,[3],inactive
C[N+](C)(C)CC(=O)O,Potency,[1],inactive
same,Potency,[6],inactive
same,outcome,[2],inactive
same,outcome,[3],inactive
O=C(NCCN1CCOCC1)c1ccc(Cl)cc1,Potency,[4],inactive
same,Potency,[1],inactive
same,outcome,[5],inactive
same,outcome,[2],inactive
same,outcome,[3],inactive
O=C(O)C(O)Cc1ccc(O)c(O)c1 (stereo unspecified),outcome,[7],inactive
same,outcome,[8],inactive
same,outcome,[9],inactive
same,Potency,[10],15.2 µM (active)
CC1=C(/C=C/C(C)=C/C=C/C(C)=C/C(=O)Nc2ccc(O)cc2)C(C)(C)CCC1,Potency,[1],inactive
same,outcome,[5],inactive
same,outcome,[3],inactive
CN(C)CCC(c1ccccc1)c1ccccn1 (stereo unspecified),Potency,[4],inactive
same,Potency,[1],inactive
same,outcome,[5],inactive
same,outcome,[2],inactive
same,outcome,[3],inactive
CC(=O)c1ccc(S(=O)(=O)NC(=O)NC2CCCCC2)cc1,Potency,[4],inactive
same,Potency,[1],inactive
same,outcome,[5],inactive
same,outcome,[2],inactive
same,outcome,[3],inactive
CC(=O)N[C@@H](CS)C(=O)O,Potency,[4],inactive
same,Potency,[1],inactive
same,outcome,[5],inactive
same,outcome,[2],inactive
same,outcome,[3],inactive
CCN(CC)C(=O)c1ccc(O)c(OC)c1,Potency,[4],inactive
same,Potency,[1],inactive
same,outcome,[5],inactive
same,outcome,[2],inactive
same,outcome,[3],inactive
COC(=O)[C@@H]1[C@H]2C[C@H]3c4[nH]c5ccccc5c4CCN3C[C@@H]2CC[C@@H]1O,outcome,[7],inactive
same,outcome,[8],inactive
same,outcome,[9],inactive
same,Potency,[10],inactive
same,Potency,[4],inactive
same,Potency,[1],inactive
same,outcome,[5],inactive
same,Potency,[6],inactive
same,outcome,[2],inactive
same,outcome,[3],inactive
COc1cc2ncnc(Nc3ccc(F)c(Cl)c3)c2cc1OCCCN1CCOCC1,Potency,[1],inactive
same,Potency,[6],inactive
same,outcome,[2],inactive
same,outcome,[3],inactive
CC(C)NCC(O)COc1cccc2[nH]ccc12 (stereo unspecified),Potency,[4],inactive
same,Potency,[1],inactive
same,outcome,[5],inactive
same,outcome,[2],inactive
same,outcome,[3],inactive
CCN(CC)CCOC(=O)c1ccc(N)cc1,Potency,[4],inactive
same,Potency,[1],inactive
same,outcome,[5],inactive
same,outcome,[2],inactive
same,outcome,[3],inactive
CC(=O)O[C@]1(C(C)=O)CC[C@H]2[C@@H]3C=C(Cl)C4=CC(=O)[C@@H]5C[C@@H]5[C@]4(C)[C@H]3CC[C@@]21C,Potency,[4],inactive
same,Potency,[1],inactive
same,outcome,[5],inactive
same,outcome,[3],inactive
CCCCC1C(=O)N(c2ccccc2)N(c2ccccc2)C1=O,Potency,[4],15.8 µM (active)
same,outcome,[5],inactive
O=C1NC(=O)C(c2ccccc2)(c2ccccc2)N1,Potency,[4],inactive
same,Potency,[1],inactive
same,outcome,[5],inactive
same,outcome,[2],inactive
same,outcome,[3],inactive
CC(=O)CCCCn1c(=O)c2c(ncn2C)n(C)c1=O,Potency,[4],inactive
same,Potency,[1],inactive
same,outcome,[5],inactive
same,outcome,[2],inactive
same,outcome,[3],inactive
CC(C)(C(=O)NCC(F)(F)C(F)(F)F)C(=O)N[C@@H]1C(=O)Nc2ccccc2-c2ccccc21,Potency,[6],inactive
CC(C)C[C@H](CC(=O)O)C(=O)N[C@@H](Cc1c[nH]c2ccccc12)C(=O)N[C@@H](C)c1ccccc1,Potency,[6],inactive
CCCCCN(C)CCC(O)(P(=O)(O)O)P(=O)(O)O,"activity change, negative = inhibition",[6],-11.6% [at 5.1 µM]
NS(=O)(=O)c1cccc2c1C(=O)c1cccc(O)c1C2=O,Potency,[6],0.415 µM (active)
O=C(O)c1cc(-c2ccccc2)nc2ccccc12,Potency,[1],inactive
same,outcome,[2],inactive
same,outcome,[3],inactive
COc1ccc(-n2c(C)c([N+](=O)[O-])c3ccc(O)cc32)cc1,Potency,[6],inactive
COc1cc(N2CCC(N3CCN(C)CC3)CC2)ccc1Nc1ncnc(Nc2ccccc2S(=O)(=O)C(C)C)n1,Potency,[6],4.15 µM (active)
NC(N)=Nc1nc(CSCC/C(N)=N/S(N)(=O)=O)cs1,outcome,[5],inactive
same,outcome,[2],inactive
same,outcome,[3],inactive
COC[C@@H](c1ccc(C(F)(F)F)cc1)N1CCN(C2(C)CCN(C(=O)c3c(C)ncnc3C)CC2)C[C@H]1C,Potency,[1],inactive
same,outcome,[2],inactive
same,outcome,[3],inactive
O=C(NC1CCOCC1)c1ccc(-c2cc(-c3cn[nH]c3-c3ccccn3)ccn2)cc1,Potency,[6],inactive
Clc1ccc(C(c2ccc(Cl)cc2)n2cc[n+](CC(OCc3ccc(Cl)cc3Cl)c3ccc(Cl)cc3Cl)c2)cc1 (stereo unspecified),outcome,[5],inactive
C[C@@H](O)[C@H]1C(=O)N2C(C(=O)O)=C(S[C@@H]3CN[C@H](C(=O)N(C)C)C3)[C@H](C)[C@H]12,Potency,[1],inactive
same,outcome,[2],inactive
same,outcome,[3],inactive
CCCCCNC(=O)N1CCC(CN(Cc2ccc(Cl)cc2)Cc2ccc([N+](=O)[O-])s2)C1 (stereo unspecified),Potency,[6],inactive
C[C@H](NC(=O)C(=O)Nc1ccccc1C(C)(C)C)C(=O)N[C@@H](CC(=O)O)C(=O)COc1c(F)c(F)cc(F)c1F,Potency,[6],13.1 µM (active)
CCCNC(=O)NS(=O)(=O)c1ccc(Cl)cc1,outcome,[5],inactive
same,outcome,[2],inactive
same,outcome,[3],inactive
CC#CCn1c(N2CCC[C@@H](N)C2)nc2c1c(=O)n(Cc1nc(C)c3ccccc3n1)c(=O)n2C,Potency,[6],inactive
CC1(C)CCC2=C(O1)c1ccccc1C(=O)C2=O,outcome,[5],inactive
CC[C@]1(O)C[C@@H]2CN(CCc3c([nH]c4ccccc34)[C@@](C(=O)OC)(c3cc4c(cc3OC)N(C)[C@H]3[C@@](O)(C(=O)OC)[C@H](OC(C)=O)[C@]5(CC)C=CCN6CC[C@]43[C@@H]65)C2)C1,Potency,[1],inactive
same,outcome,[2],inactive
same,outcome,[3],inactive
CN1C[C@H]2c3ccccc3Oc3ccc(Cl)cc3[C@@H]2C1,Potency,[1],inactive
same,outcome,[2],inactive
same,outcome,[3],inactive
O=C(CCCCCCC(=O)Nc1ccccc1)NO,Potency,[1],4.19 µM (active)
same,outcome,[2],inactive
same,outcome,[3],inactive
CC/C(=C(\c1ccccc1)c1ccc(OCCN(C)C)cc1)c1ccccc1,outcome,[5],inactive
same,Potency,[6],30.1 µM (active)
same,outcome,[2],inactive
same,outcome,[3],inactive
O=c1cc(-c2ccc(O)cc2)oc2cc(O)cc(O)c12,outcome,[5],inactive
Cc1ccc(/C=N/NC(=O)c2ccccc2Oc2ccccc2)o1,Potency,[6],inactive
CC(C)(C)c1cc(C(=O)O)c(NC(=O)Nc2ccc3[nH]ncc3c2)s1,Potency,[6],inactive
CCN(CC)CCNC(=O)c1ccc(N)cc1,outcome,[5],inactive
same,outcome,[2],inactive
same,outcome,[3],inactive
CC(C)(C)c1ccc(C(O)CCCN2CCC(C(O)(c3ccccc3)c3ccccc3)CC2)cc1 (stereo unspecified),outcome,[5],inactive
same,outcome,[2],inactive
same,outcome,[3],inactive
O=C(Nc1ccccc1-c1cn2c(CN3CCNCC3)csc2n1)c1cnc2ccccc2n1,Potency,[6],14.7 µM (active)
COCCOC(=O)C1=C(C)NC2=C(C(=O)CC(c3ccccc3OC)C2)C1c1cccc(O)c1 (stereo unspecified),Potency,[6],inactive
Clc1ccc(CCC(Cn2ccnc2)Sc2c(Cl)cccc2Cl)cc1 (stereo unspecified),Potency,[6],inactive
O=C(NOCC(O)CO)c1cc(Br)c(F)c(F)c1Nc1ccc(I)cc1F (stereo unspecified),Potency,[6],inactive
c1ccc2c(-c3cnn4cc(-c5ccc(N6CCNCC6)cc5)cnc34)ccnc2c1,Potency,[6],7.39 µM (active)
O=C(CCN1CCN(C(=O)OCc2cc(Cl)cc(Cl)c2)CC1)c1ccc2[nH]c(=O)oc2c1,Potency,[6],inactive
O=C(O)Cc1cccc2ccccc12,Potency,[1],inactive
same,outcome,[2],inactive
same,outcome,[3],inactive
